# Reference: PubChem BioAssay (EPA / NIEHS)
# Values joined by “and” are separate entries in the source; they are usually repeats but may differ in a detail not shown here. Equal entries are not always repeated. Active and inactive are the calls of the source. The calls were made as follows: active = hit-call score of the fitted dose curve at least 0.9, where 1 is the maximum; inactive = score below 0.9.
# Read-out: Matrix Metallopeptidase 9 (MMP9), MMP9 (gene 4318)
# Assay: BSK_KF3CT_MMP9: BioMAP Diversity Plus: KF3CT Assay for Matrix Metallopeptidase 9 (MMP9) Biomarker Activity (AID 2283074)
# Settings: primary human keratinocytes with fibroblasts; actives raise or lower the signal
# Method: BSK_KF3CT is a cell-based, multiplexed-readout assay that uses keratinocytes and foreskin fibroblasts, a human skin primary cell co-culture, with measurements taken at 24 hours after chemical dosing in a 96-well plate.BSK_KF3CT_MMP9 is an assay component measured in the BSK_KF3CT assay. It measures MMP-9 antibody related to regulation of gene expression using ELISA technology.Data from the assay component BSK_KF3CT_MMP9 was analyzed into 1 assay endpoint. This assay endpoint, BSK_KF3CT_MMP9, was analyzed with bidirectional fitting relative to DMSO as the negative control and baseline of activity. Using a type of binding reporter, gain or loss-of-signal activity can be used to understand changes in the signaling as they relate to the gene MMP9. Furthermore, this assay endpoint can be referred to as a primary readout, because this assay has produced multiple assay endpoints where this one serves a signaling function. To generalize the intended target to other relatable targets, this assay endpoint is annotated to the protease intended target family, where the subfamily is matrix metalloproteinase.
# The levels of cell surface (or secreted, indicated by the prefix "s") biomarker endpoints were measured by ELISA. Overt cytotoxicity to cells in confluent adherent cultures (all systems other than the BT system) was assessed by measuring total protein levels using sulforhodamine B (SRB) staining in parallel cultures at the time of biomarker measurements, indicated as SRB endpoints. For proliferation assays for adherent cell types, individual cell types are cultured at sub-confluence and relative cell numbers quantified by SRB staining at time points optimized for each system (48 h: 3C and CASM3C systems; 72 h: BT and HDF3CGF systems; 96 h: SAg system). SRB was performed by staining cells with 0.1% SRB after fixation with 10% TCA and reading wells at 560 nm.Viability and proliferation of PBMC (T cells) was quantified by Alamar Blue reduction for the SAg and BT systems. For PBMC viability (referred to as PBMC Cytotoxicity within the assay endpoint names), cells were plated (75,000/well in a 96-well plate) and then chemical samples added for 1 h before addition of activators, SEB and TSST-1 (20 ng/mL final concentration each). Cells were incubated for 90 h. Then, Alamar Blue (20 uL/well) (Invitrogen, Cat DAL1100) was added for 6 h, and the plates were read with a fluorescence microplate reader at 546/580 nm (excitation/emission). For PBMC proliferation, cells were plated and activated as above but incubated for only 16 h prior to addition of Alamar Blue. Plates were read after 6 h.
Structure (SMILES),outcome,AC50
CCCCCCC(O)CCCCCCCCCCC(=O)OC (configuration not stated),inactive,–
CCCCCCCCCCCCCCCCCC[N+](C)(C)C,–,3.32 µM (active)
COC(=O)/C=C\C(=O)OC,inactive,–
CN(C)c1ccc(C(c2ccccc2)c2ccc(N(C)C)cc2)cc1,–,13.6 µM (active)
CCC(C)=NO,inactive,–
C1CN(CCOCCN2CCOCC2)CCO1,inactive,–
O=[N+]([O-])c1cc(S(=O)(=O)Nc2ccccc2)ccc1Nc1ccccc1,–,31.5 µM (active) and 29.5 µM (active)
CC[N+](CC)(CC(=O)Nc1c(C)cccc1C)Cc1ccccc1 (tested in a mixture with another compound),inactive,–
Oc1cccc2ccccc12,inactive,–
COc1ccccc1Oc1c(NS(=O)(=O)c2ccc(C(C)(C)C)cc2)nc(-c2ncccn2)nc1OCCO,inactive,–
Cc1c(C(N)=O)cc([N+](=O)[O-])cc1[N+](=O)[O-],inactive,–
CCCCCCCCCC/C=C/C1CC(=O)OC1=O (configuration not stated),–,27.7 µM (active)
CCCCC(CC)COC(=O)C=Cc1ccc(OC)cc1 (configuration not stated),inactive,–
Sc1nc2ccccc2s1,inactive,–
COc1ccc(C(=O)c2ccccc2O)c(O)c1,inactive,–
CC(C)C1OCCN1CCOC(=O)NCCCCCCNC(=O)OCCN1CCOC1C(C)C (configuration not stated),inactive,–
Cc1cc(-n2nc3ccc(Cl)cc3n2)c(O)c(C(C)(C)C)c1,inactive,–
Cc1cccnc1,inactive,–
CC(C)CC(=O)CC(C)CC(C)C (configuration not stated),–,36.4 µM (active)
CCCCCCCCCCC1CO1 (configuration not stated),–,36.1 µM (active)
COc1cc(CNC(=O)CCCC/C=C/C(C)C)ccc1O,inactive,–
CN(C)Cc1cc(C(C)(C)C)c(O)c(C(C)(C)C)c1,inactive,–
CN(C)CCC(c1ccc(Cl)cc1)c1ccccn1 (configuration not stated),inactive,–
CC[N+](CC)(CC(=O)Nc1c(C)cccc1C)Cc1ccccc1,inactive,–
OC(C(F)(F)F)(C(F)(F)F)C(O)(C(F)(F)F)C(F)(F)F,–,43 µM (active) and 46.1 µM (active)
CCC[Si](OC(C)=O)(OC(C)=O)OC(C)=O,inactive,–
O=C(C(=O)c1ccccc1)c1ccccc1,inactive,–
